Measured values published in PubChem BioAssay (NCI).
Compounds without any hit were thinned out: in the full panel of roughly 79,000, 15% have a hit. The source made the active and inactive calls. Rule as the data show it: active = growth inhibition above about 70%; inactive = the rest.

How the values were obtained:
[1] = NCI Yeast Anticancer Drug Screen. Data for the rad50 strain (AID 155);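 also: 0% = growth of vehicle-only cultures of the same strain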; conditions: S. cerevisiae rad50 strain growth inhibition, active compounds read high
In short: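 Relative growth inhibition (compound vs vehicle) was measured in yeast with a defined repair-gene alteration.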

[2] = NCI Yeast Anticancer Drug Screen. Data for the mec2-1 strain (AID 157); conditions: S. cerevisiae mec2-1 strain, active compounds read high
In short: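 Mutant yeast (mec2-1) grown with compound; growth inhibition relative to vehicle control reported.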

[3] = NCI Yeast Anticancer Drug Screen. Data for the sgs1 mgt1 strain (AID 161);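 also: 0% = growth of cultures given vehicle only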; conditions: S. cerevisiae sgs1 mgt1 strain, active compounds read high
In short: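 Percent growth inhibition was derived by comparing compound-exposed mutant yeast with vehicle-exposed cultures. The strain carries alterations in DNA damage repair.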

[4] = NCI Yeast Anticancer Drug Screen. Data for the cln2 rad14 strain (AID 165);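 also: 0% = growth equal to vehicle treated cultures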; conditions: S. cerevisiae cln2 rad14 strain, active compounds read high
In short: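 Readout is yeast growth inhibition versus vehicle-treated controls, using a strain with cln2 and rad14 alterations exposed to compound.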

[5] = NCI Yeast Anticancer Drug Screen. Data for the bub3 strain (AID 167); conditions: S. cerevisiae bub3 mutant strain, active compounds read high
In short: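 Screening used yeast with an engineered genetic alteration affecting cell cycle control. Compound-exposed cultures were compared with vehicle cultures, and reduced growth was taken as inhibition.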

[6] = NCI Yeast Anticancer Drug Screen. Data for the mlh1 rad18 strain (AID 175); conditions: S. cerevisiae mlh1 rad18 strain growth inhibition, active compounds read high
In short: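 Genetically defined yeast (DNA repair-deficient) exposed to compounds; growth inhibition determined relative to vehicle.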

[7] = at 5.0 µM (retest, dose inferred, filed as 0.5)
[8] = at 50.0 µM (retest, dose inferred, filed as 5.0)

Measured: growth inhibition

COc1ccc(C(=O)OC(=O)c2ccc(OC)cc2)cc1
inactive: [1]; [7] 5% | [1]; [8] 9% | [2]; [7] -6% | [2]; [8] 7% | [2]; at 50.0 µM 18.1% | [3]; [7] 2% | [3]; [8] -70% | [3]; at 50.0 µM 22.1% | [4]; [7] 4% | [4]; [8] -4% | [4]; at 50.0 µM 6.05% | [5]; [7] -1% | [5]; [8] 8% | [5]; at 50.0 µM 28.1% | [6]; [7] -10% | [6]; [8] 16%
active: [1]; at 50.0 µM 71.4% | [6]; at 50.0 µM 74.4%

CCCCCc1cc(Cl)cc(Cl)c1O
inactive: [1]; [7] -5% | [1]; [8] 45% | [1]; at 50.0 µM 60.1% | [2]; [7] -23% | [2]; [8] 0% | [2]; at 50.0 µM 10.1% | [3]; [7] -5% | [3]; [8] 26% | [3]; at 50.0 µM 67.5% | [4]; [7] 0% | [4]; [8] -6% | [4]; at 50.0 µM -13.2% | [5]; [7] -22% | [5]; [8] -22% | [5]; at 50.0 µM 9.05% | [6]; [7] -3% | [6]; [8] 18% | [6]; at 50.0 µM 62.1%

CCCCCCCCCCCCS
inactive: [1]; [7] 0% | [1]; [8] -3% | [1]; at 50.0 µM 26.2% | [2]; [7] -1% | [2]; [8] -1% | [2]; at 50.0 µM 6.25% | [3]; [7] -3% | [3]; [8] -1% | [3]; at 50.0 µM 15.9% | [4]; [7] -2% | [4]; [8] 1% | [4]; at 50.0 µM 43.3% | [5]; [7] 2% | [5]; [8] -3% | [5]; at 50.0 µM -20.6% | [6]; [7] 3% | [6]; [8] 6% | [6]; at 50.0 µM -30.9%

O=C1c2c(F)c(F)c(F)c(F)c2SC2=NCCN12
active: [1]; [8] 99% | [1]; at 50.0 µM 78.4% | [2]; [8] 98% | [2]; at 50.0 µM 80.4% | [3]; [8] 97% | [3]; at 50.0 µM 76.5% | [4]; [8] 98% | [4]; at 50.0 µM 76.8% | [5]; [8] 99% | [5]; at 50.0 µM 83.2% | [6]; [8] 98% | [6]; at 50.0 µM 78.7%
inactive: [1]; [7] 2% | [2]; [7] -4% | [3]; [7] -10% | [4]; [7] -23% | [5]; [7] -31% | [6]; [7] 11%

O=[N+]([O-])c1ccc(/C=C/[n+]2ccc3ccccc3c2)o1
inactive: [1]; [7] 29% | [2]; [7] 24% | [3]; [7] 40% | [4]; [7] -6% | [5]; [7] 10% | [6]; [7] 52%
active: [1]; [8] 93% | [1]; at 50.0 µM 98.8% | [2]; [8] 91% | [2]; at 50.0 µM 98.8% | [3]; [8] 98% | [3]; at 50.0 µM 98.9% | [4]; [8] 95% | [4]; at 50.0 µM 96.2% | [5]; [8] 97% | [5]; at 50.0 µM 99.2% | [6]; [8] 97% | [6]; at 50.0 µM 99%

O=C(c1ccccc1)N1CCN(c2cccc(Cl)c2)CC1
active: [5]; [8] 93% | [5]; at 50.0 µM 77.4%
inactive: [1]; [7] 0% | [1]; [8] 2% | [1]; at 50.0 µM 29.2% | [2]; [7] 0% | [2]; [8] 2% | [2]; at 50.0 µM 0.45% | [3]; [7] -2% | [3]; [8] 8% | [3]; at 50.0 µM 12.7% | [4]; [7] -1% | [4]; [8] 10% | [4]; at 50.0 µM -26.1% | [5]; [7] 9% | [6]; [7] 1% | [6]; [8] 12% | [6]; at 50.0 µM 16.3%

O=C1CC(c2ccccc2Cl)C(c2ccccc2Cl)C1 (stereo not given)
active: [1]; [8] 97% | [1]; at 50.0 µM 97.5% | [2]; [8] 98% | [2]; at 50.0 µM 96% | [3]; [8] 96% | [3]; at 50.0 µM 96.7% | [4]; [8] 97% | [4]; at 50.0 µM 95.5% | [5]; [8] 97% | [5]; at 50.0 µM 97.2% | [6]; [8] 96% | [6]; at 50.0 µM 97.2%
inactive: [1]; [7] -2% | [2]; [7] -6% | [3]; [7] -7% | [4]; [7] -2% | [5]; [7] 0% | [6]; [7] -2%

OC(c1ccccc1)(c1ccccc1)C1CCCCC1
inactive: [1]; [7] 14% | [1]; at 50.0 µM 25.5% | [2]; [7] 7% | [2]; at 50.0 µM 1.7% | [3]; [7] -4% | [3]; at 50.0 µM 40.1% | [4]; [7] -8% | [4]; at 50.0 µM -5.35% | [5]; [7] -13% | [5]; at 50.0 µM 5.95% | [6]; [7] 2% | [6]; at 50.0 µM 9.9%
active: [1]; [8] 97% | [2]; [8] 97% | [3]; [8] 98% | [4]; [8] 96% | [5]; [8] 97% | [6]; [8] 97%

CCCNC(=O)N(CC(C)(C)C)S(=O)(=O)c1ccc(Cl)cc1
active: [1]; at 50.0 µM 71.1% | [2]; at 50.0 µM 93.1% | [4]; at 50.0 µM 86.8% | [5]; at 50.0 µM 99.5%
inactive: [1]; [7] -4% | [1]; [8] -10% | [2]; [7] -2% | [2]; [8] -10% | [3]; [7] -2% | [3]; [8] 0% | [3]; at 50.0 µM 68.3% | [4]; [7] -4% | [4]; [8] -17% | [5]; [7] 7% | [5]; [8] 27% | [6]; [7] -5% | [6]; [8] -97% | [6]; at 50.0 µM 36.2%

CC(C)NC(=O)OCc1c(CO)c2c(n1C)-c1ccccc1CC2
active: [1]; [8] 96% | [1]; at 50.0 µM 95.9% | [2]; [8] 96% | [2]; at 50.0 µM 98% | [3]; [8] 96% | [3]; at 50.0 µM 97.8% | [4]; [8] 95% | [4]; at 50.0 µM 96.8% | [5]; [8] 96% | [5]; at 50.0 µM 98.3% | [6]; [8] 96% | [6]; at 50.0 µM 95.5%
inactive: [1]; [7] -5% | [2]; [7] -4% | [3]; [7] 50% | [4]; [7] -10% | [5]; [7] -3% | [6]; [7] 11%
